JMJD2E inh: JMJD2E (human) inhibition; B2RXH2; JMJD2E catalytic domain, FDH-coupled NADH fluorescence (FDH is formaldehyde dehydrogenase); Potency, µM (doses to about 57.1 µM), for the others: at the highest dose activity change, negative = inhibition, hits mostly inhibitors; 230,000 compounds, 1.6% hits; active = well fitted inhibition curve with a large enough effect, not every such curve was filed as active; inconclusive = small, poorly fitted or top-dose-only effect, or another doubt; inactive = no such curve, though single readings can be large or run the other way;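 also: potency is read from the fitted curve at half-maximal effect; 0% = wells with enzyme and -100% = buffer wells without enzyme; nearly all actives have a fitted effect of over 50% in size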
Target sequence (B2RXH2 1-337 limits assumed): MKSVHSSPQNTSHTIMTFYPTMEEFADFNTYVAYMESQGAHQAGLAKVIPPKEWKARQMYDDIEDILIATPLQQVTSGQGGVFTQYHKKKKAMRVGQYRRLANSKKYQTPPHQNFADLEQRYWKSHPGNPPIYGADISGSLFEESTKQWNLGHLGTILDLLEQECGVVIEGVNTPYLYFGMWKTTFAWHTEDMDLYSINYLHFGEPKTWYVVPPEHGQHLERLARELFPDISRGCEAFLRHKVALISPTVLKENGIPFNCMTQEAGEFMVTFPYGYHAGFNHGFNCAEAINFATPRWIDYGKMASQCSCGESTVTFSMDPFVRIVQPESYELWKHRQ
KCNH2 WT inh: KCNH2 (human, wildtype) channel inhibition; U2OS, BacMam KCNH2, thallium flux FluxOr; stronger effect = lower value; Q12809; activity change, % at 1.84 µM; 340,000 compounds, 0.37% hits;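 active = maximum activity change below -70%; inconclusive = maximum activity change between -70% and -50%; inactive = maximum activity change above -50%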
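U2OS cells transduced with wild-type KCNH2 virus are loaded with FluxOr dye for 45 min, and thallium flux is measured in kinetic reads before and after stimulation buffer. Rate constants are normalized to DMSO controls.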
Six1-Eya2 blk: Six1/Eya2 interaction inhibition; activity change, % (test concentration not listed); AlphaScreen GST-Six1/His-Eya2 binding, biochemical; stronger effect = lower value; AID 651725; 360,000 compounds, 0.56% hits
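Homogeneous AlphaScreen proximity assay pairing GST-Six1 with His-tagged Eya2 (added as 5X mix: 250 nM and 500 nM) in 50 mM Tris pH 8.0, 300 mM NaCl, 1 mM TCEP. Glutathione donor and nickel acceptor beads; 1 h, 37 °C, dark.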
KCNH2 3.1 inh: blocks the human KCNH2 3.1 channel isoform; U2OS KCNH2 3.1, thallium flux FluxOr; stronger effect = lower value; activity change, % (tested at about 1.8 µM); 340,000 compounds, 0.95% hits;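 active = maximum activity change below -70%; inconclusive = maximum activity change from -70% to -50%; inactive = maximum activity change above -50%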;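 also: thallium influx rate constant from kinetic fluorescence after stimulation buffer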
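Measured as rate of thallium-driven FluxOr signal in transduced U2OS cells carrying the 3.1 channel, read kinetically for 2 min upon stimulation; values are rate constants scaled to DMSO control wells.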
CtBP-E1A blk: blocks the CtBP interaction with E1A; activity change, % (concentration not given with the values); 340,000 compounds, 0.49% hits; AlphaScreen GST-E1A/His-CtBP binding, 1536-well; stronger effect = lower value
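GST-E1A and His-tagged CtBP (125 nM each as 5X stock) were preincubated with pin-transferred compound for 2 h at 37 °C in the dark, then glutathione donor and nickel acceptor beads were added for 1 h before AlphaScreen reading.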
* marks the source's active call; other numbers are inactive results; i = inactive; ? = inconclusive; / = not tested or not shown; ! = not confirmed by another sample. Compounds with a hit are over-represented: about 2% of the library has one in this group of screens. Rule as the data show it, unless noted: active = activity change below about -65%; inconclusive = mostly about -30% to -63%; inactive = weaker than that. Unless noted, % is scaled to controls: 0 for no effect and ±100 for the full control effect.

SMILES	JMJD2E inh	KCNH2 WT inh	Six1-Eya2 blk	KCNH2 3.1 inh	CtBP-E1A blk
CCc1nc2ccccc2n1Cc1ccccc1OC	-8%	0	1	-2	-1
O=C(NCc1ccc(F)cc1)C1CCCN1S(=O)(=O)c1cccc2nsnc12 (stereo unspecified)	/	-251*	1	6	3
Nc1cc(-c2ccncc2)c[nH]c1=O	1.1µM*	-15	-1	2	?
CC1CCC(C(C)C)C(OC(=O)Cn2c(-c3ccc(Br)cc3)[n+](C)c3ccccc32)C1 (stereo unspecified)	-2%	-104*!	-14	?	/
CC(C)C(=O)Nc1ccc(C(=O)NNC(=O)CCc2ccccc2)cc1	5%	-17	14	-76*	4
CCOC(=O)CNC(c1ccccc1)c1cc(Br)ccc1NC(=O)OCC (stereo unspecified)	-3%	-1	9	-11	16
O=C(CCN1CCN(C/C=C/c2ccccc2)CC1)Nc1ccccc1F	-29%	-49	2	-102*	-4
Fc1ccc(C(Nc2ccccn2)c2c[nH]c3ccccc23)cc1 (stereo unspecified)	-12%	-5	3	-7	/
O=C(CC1Nc2ccccc2NC1=O)Nc1cc(Cl)cc(Cl)c1 (stereo unspecified)	?	-10	7	-3	4
C=CCN(C(=O)Nc1ccccc1)C1CC(=O)N(c2ccc(OC)cc2)C1=O (stereo unspecified)	3%	-6	2	6	2
OCc1ccccc1OCCCN1CCC(Cc2ccccc2)CC1	/	-3	-3	-90*	-23
CCN1C(=O)C(CC(=O)Nc2ccc(OC)cc2)N(Cc2ccco2)C1=S (stereo unspecified)	-5%	-21	0	-1	7
COC(=O)C(Cc1ccccc1)NC(=O)CCCC(=O)NCc1cccc(OC)c1 (stereo unspecified)	/	-70*	-1	-2	/
COc1ccc(NC(=S)NCCN2CCC(C)CC2)cc1Cl	8%	19	13	-26	-8
O=C(N/N=C/c1c(O)ccc2ccccc12)c1cccc(C(F)(F)F)c1	25µM*	-17	-28	0	-14
Cc1cc(C)n(CCC(=O)N/N=C/c2c(O)ccc3ccccc23)n1	0.2µM*	6	-89*	-14	/
Nc1cccn2c(-c3ccc(Cl)c(Cl)c3)cnc12	20µM*	-26	-2	-27	-12
C[C@H](c1ccccc1)N1C[C@H](COCc2ccccc2)Oc2cc(N3CCC[C@@H]3CO)ccc2S1(=O)=O	/	/	-13	/	-9
COc1ccc(/C=C/C(=O)NC(=S)NNC(=O)c2cccs2)cc1	?	1	-8	-1	-10
O=C(Cn1c(=O)c2cccn2c2cccnc21)NCCCN1CCN(c2ccc(F)cc2)CC1	/	47	5	?	-5
Cc1cc(=O)[nH]c(SCC(=O)Nc2nnc(CC(C)C)s2)n1	-7%	-2	8	1	7
CC(C)C[C@H](NC(=O)[C@@H]1Cc2ccccc2CN1C(=O)OC(C)(C)C)C(=O)NCC1CCC(C(=O)O)CC1 (stereo partly specified)	25µM*	-9	-6	7	-1
CCOC(=O)C1(CCOc2ccccc2)CCN(Cc2cc(OC)c3c(c2)OCO3)CC1	-1%	-32	-19	-71*	-16
COc1ccc(CN(CCc2ccccc2)Cc2ccccc2)cc1OC	/	-23	12	-82*	19
Cc1cc(-c2cc(-c3ccccc3)on2)nc(NC2CCCC2)n1	?	0	3	-70*	0
SMILES	JMJD2E inh	KCNH2 WT inh	Six1-Eya2 blk	KCNH2 3.1 inh	CtBP-E1A blk
CCCn1cnc2cc(NCc3ccccc3O)ccc21	/	8	-5	-14	/
CCCC(=O)OCC(=O)Nc1cc([N+](=O)[O-])ccc1OC	-2%	i	-2	8	-28
Cc1cccc(NC(=O)N2CCC(NC(=O)C3CCCCC3)CC2)c1	/	1	5	-5	3
Cc1ccc(OCCC(=O)Nc2ccc(F)c(F)c2)cc1	2%	3	2	3	4
COc1cc(CN(CCN(C)C)Cc2ccccc2)ccc1OCc1ccccc1	/	40	-1	-1	-12
O=C(NN=C1C2CC3CC(C2)CC1C3)c1ccncc1	69%	-183*	11	3	-3
CCCc1nc(SCc2cccnc2)c2c(=O)n(C)c(=O)n(C)c2n1	4%	14	-5	-6	1
O=C(c1ccc([N+](=O)[O-])cc1)N(Cc1cccs1)C1CCS(=O)(=O)C1 (stereo unspecified)	/	31	6	-101*	-5
CCCCC(=O)NC(c1ccco1)c1cc(Cl)c2cccnc2c1O (stereo unspecified)	-3%	3	?	2	/
O=C(CN1CCOCC1)N/N=C/C(Br)=C\c1ccccc1	0%	2	-22	-2	-81*
CC(=O)Nc1ccc(S(=O)(=O)N2CCC(C(=O)NC3CCCC3)CC2)cc1	/	22	5	28	6
Clc1ccc(CN2CCC(Cc3ccccc3)CC2)cc1	-2%	-1	17	20	26
NC(=O)COC(=O)/C=C/c1ccc(S(=O)(=O)N2CCCCCC2)cc1	17%	-2	-3	-1	2
Cn1c(=O)c2c(ncn2CC(=O)N2CCc3ccccc3C2)n(C)c1=O	-1%	7	-5	10	-6
O=C(OCc1csc(-c2ccccc2)n1)c1ccc(O)cc1	8%	-12	12	-80*	0
CCN(CC)C(=O)N1CCN(S(=O)(=O)c2ccccc2)CC1	1%	-5	2	-3	-23
NS(=O)(=O)c1ccc(Nc2ccccc2)c([N+](=O)[O-])c1	-4%	8	-14	-2	/
CC(=O)n1cc([C@@H]2C=C(C(=O)NCc3ccccc3)O[C@H](OCc3ccc(CO)cc3)C2)c2ccccc21	10µM*	/	-6	/	-2
COc1ccc(S(=O)(=O)N2CCCCC2)cc1NC(=O)Cc1cccs1	/	-6	0	-76*	-13
Cc1cccc(C)c1NC(=O)C(=O)NCCOc1ccc(Cl)cc1	-1%	3	8	0	9
CCOC(=O)C1(CC2CC2)CCN(Cc2ccc(C(=O)OC)cc2)CC1	-1%	38	3	-35	/
CC(C)NC(=S)NN=C1CCC(c2ccccc2)CC1 (stereo unspecified)	-6%	3	-10	11	-6
COc1ccc(NS(=O)(=O)c2c(C(=O)N3CCCCCC3)c(C)n(C)c2C)cc1	/	9	0	-74*	-16
Cc1ccccc1NC(=O)c1c([N+](=O)[O-])c(C(C)(C)C)nn1C	7%	0	0	5	0
Cc1ccc(-c2cccc(C3CC=CC4C3C(=O)N(Cc3ccccc3)C4c3cc(C)ccc3F)c2)cc1 (stereo unspecified)	10%	-11	-4	14	-5
CCc1c(C)nc(SC/C=C/c2ccccc2)[nH]c1=O	/	-3	6	-120*	/
O=C(Nc1ccccc1C(=O)NCC1CCCO1)c1ccccc1 (stereo unspecified)	-2%	-7	0	-4	2
CCN(CCCNC(=O)Cn1ncc2c(=O)oc3ccccc3c21)c1cccc(C)c1	?	-165*	-11	-180*	-13
COc1cc2[nH]c(=O)n(CCCCCC(=O)N3CC=C(c4ccccc4)CC3)c(=O)c2cc1OC	?	-2	?	3	-93*

Screening results: PubChem BioAssay, National Center for Advancing Translational Sciences (NCATS)
